This is a sample that favours compounds with a hit; in the whole collection about 5.4% have one here.
JMJD2C inh = inhibitors of GASC-1 histone demethylase, primary screen, biochemical, fluorescence, DELFIA europium. actives 0.069% (n = 330,000). GST-JMJD2C(1-420) H3K9me3 demethylation. inhibition, % at 2.35 µM. AID 2099, 2009;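 active = more than half of a compound's replicate wells show inhibition beyond 50%, single wells judged on their own value; inconclusive = some, but no more than half, of replicates pass 50% inhibition; inactive = no replicate passes 50% inhibition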;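 note: signal counts dimethyl H3K9 product captured on neutravidin plate; 0% = median of DMSO wells and 100% = 0.3 times that DMSO median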
Target sequence (Q9H3R0 1-420 limits assumed): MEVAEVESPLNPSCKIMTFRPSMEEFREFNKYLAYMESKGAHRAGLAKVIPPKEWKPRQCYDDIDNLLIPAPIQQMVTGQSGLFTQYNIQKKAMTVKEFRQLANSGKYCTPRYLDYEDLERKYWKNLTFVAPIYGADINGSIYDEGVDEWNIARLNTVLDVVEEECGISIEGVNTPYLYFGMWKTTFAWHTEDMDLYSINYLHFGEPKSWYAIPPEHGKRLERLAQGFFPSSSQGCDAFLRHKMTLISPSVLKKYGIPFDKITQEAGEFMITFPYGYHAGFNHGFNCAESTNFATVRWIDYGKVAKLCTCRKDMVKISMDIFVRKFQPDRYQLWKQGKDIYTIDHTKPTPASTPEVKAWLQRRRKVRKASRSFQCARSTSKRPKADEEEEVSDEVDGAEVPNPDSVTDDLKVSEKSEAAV
ALR inh = inhibitors of human ALR sulfhydryl oxidase, primary screen, biochemical, H2O2 detection, HRP-luminol luminescence, single point; FAD-linked sulfhydryl oxidase ALR (Homo sapiens), P55789; purified ALR, DTT oxidation; inhibition, % (no concentration beside the values); actives 3.8% (n = 290,000);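 active = mean replicate inhibition above about 79%, with every replicate also reaching it, limit read from the data; inconclusive = only one of the two criteria met; inactive = mean below limit and not every replicate reaching it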
Target sequence (P55789 whole entry, looked up): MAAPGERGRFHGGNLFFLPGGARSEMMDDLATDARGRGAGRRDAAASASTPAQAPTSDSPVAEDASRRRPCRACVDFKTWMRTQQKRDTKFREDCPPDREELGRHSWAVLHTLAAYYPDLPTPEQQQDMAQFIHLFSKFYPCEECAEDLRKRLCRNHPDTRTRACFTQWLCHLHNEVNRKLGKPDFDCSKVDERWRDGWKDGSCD
SMARCA2 activ = SMARCA2 (BRM) function activators, primary screen, cell-based, luminescence, high throughput | MG213 cells, MMTV-luciferase reporter, dexamethasone, overnight | activation, % at 9.1 µM | actives 1% (n = 370,000) | AID 652017, 2013; in the data active = activation above about 7.8%;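 note: 0% = vehicle wells and 100% = reference activator wells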
MIN6 prolif-1 = inducers of MIN6 beta-cell proliferation, primary screen, ATP luminescence, uHTS; MIN6 cells proliferation, ATPlite luminescence, 48 h; cells starved in 0.2% serum; 100% = growth in 10% serum; proliferation, % at 10 µM; actives 0.29% (n = 330,000); AID 2380, 2010;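 active = compounds whose signal lies at least 3.5 SD above the mean of all wells on their plate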;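 note: 0% = DMSO-treated cells in low-serum medium and 100% = 10% serum control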
Exocytosis inh = LAMP-1 surface exposure blockers, TALL-104 cells – cell-based, flow cytometry, MLPCN library, primary screen; AID 651702, 2012; actives 0.66% (n = 360,000); TALL-104 LAMP-1 surface exposure; cells stimulated with thapsigargin and PMA; inhibition, % at 10 µM;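 active = inhibition above about 55%, limit read from the data; inconclusive = no clear call, values can overlap the other calls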
M18AAP inhibitor = PfM18AAP inhibitors, malaria aminopeptidase, primary screen, biochemical, QFRET, recombinant enzyme; M18 aspartyl aminopeptidase (Plasmodium falciparum 3D7); H-Glu-NHMec fluorogenic cleavage; inhibition, % at 7.35 µM; actives 1.2% (n = 290,000); AID 1822, 2009;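 active = inhibition above the campaign mean inhibition over all tested compounds plus 3 SD, cut at about 28% in these data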;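 note: 0% = plate median of test compound wells and 100% = 2 mM ZnCl2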
MIN6 prolif-2 = inducers of beta-cell proliferation in MIN6, confirmation, MIN6 cells, mouse; shares compounds with MIN6 prolif-1; ATPlite luminescence, 48 h; cells kept in 0.2% serum; scaled between 0.2% and 10% serum; proliferation increase, % at 50 µM; 920 tested, under 10 active;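 active = proliferation increase above 40% at any of the four tested concentrations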
* = called active by the depositor.

Results for COc1cccc([C@@H]2NC(=O)C/C=C/[C@H](C)[C@H](c3cccc(OC)c3)NC(=O)C/C=C/[C@@H]2C)c1 ?
SMARCA2 activ: -2

Results for Cc1cc(C)n(CC(=O)NCc2ccccc2)c(=O)c1C#N ?
JMJD2C inh: 2; SMARCA2 activ: -2; MIN6 prolif-1: 6.0*; Exocytosis inh: -3; M18AAP inhibitor: -15; MIN6 prolif-2: 0

How did CC(C)(C)OC(=O)CNC(=O)c1[nH]cnc1C(=O)Nc1ccc(CNC(=O)OC(C)(C)C)cc1 do in these assays?
JMJD2C inh: -5; ALR inh: -2; SMARCA2 activ: -2; MIN6 prolif-1: -1; Exocytosis inh: 0

How did CCOC(=O)C1(CC)NC(c2cccc(F)c2)C2C(=O)N(CC)C(=O)C21 (configuration not stated) do in these assays?
JMJD2C inh: 2; SMARCA2 activ: -2; MIN6 prolif-1: 7.2*; Exocytosis inh: 0; M18AAP inhibitor: 0; MIN6 prolif-2: 4

Results for C=CCNC(=O)c1onc(CSc2ccccc2CC)c1C(=O)O ?
JMJD2C inh: 10; ALR inh: 6; SMARCA2 activ: 0; MIN6 prolif-1: 12*; Exocytosis inh: 3; M18AAP inhibitor: -13; MIN6 prolif-2: -1

How did COC(=O)[C@]12C[C@H](CC(=O)NCc3cccc(C(F)(F)F)c3)C(=O)N(Cc3cccc4ccccc34)C1=C[C@H](C(C)C)O[C@@H]2C1CC1 do in these assays?
SMARCA2 activ: -3

Results for CCc1ccc(S(=O)(=O)/N=C2\C=C(Nc3cccc(C(=O)O)c3)C(=O)c3ccccc32)cc1 ?
JMJD2C inh: 15; ALR inh: 69; SMARCA2 activ: -7; MIN6 prolif-1: -3; Exocytosis inh: 23; M18AAP inhibitor: 11

Results for O=c1ccn(-c2cccc(C(F)(F)F)c2)nc1-c1ccn(-c2ccccc2F)n1 ?
JMJD2C inh: -9; ALR inh: 0; SMARCA2 activ: 1; MIN6 prolif-1: 9.4*; Exocytosis inh: -3; M18AAP inhibitor: 5; MIN6 prolif-2: -6

How did COc1cccc(NC(=O)CN(C)C(=O)c2cn(-c3ccccc3)nc2-c2cccnc2)c1 do in these assays?
JMJD2C inh: -3; ALR inh: 1; SMARCA2 activ: 0; MIN6 prolif-1: 9.5*; Exocytosis inh: -2; MIN6 prolif-2: -4

What do the screens show for `CCOc1ccc(-n2c(SCC(=O)Nc3ccccc3-c3ccccc3)nnc2-c2ccccc2)cc1`?
SMARCA2 activ: -4

Results for COc1ccc(-n2c(C)c(C(C)=O)c3cc(OC(C)=O)ccc32)cc1 ?
JMJD2C inh: 1; ALR inh: 28; SMARCA2 activ: -3; MIN6 prolif-1: 5.3*; Exocytosis inh: -7; M18AAP inhibitor: -2; MIN6 prolif-2: -5

What do the screens show for `O/N=C/c1cn(-c2ccccc2)nc1-c1ccc2c(c1)OCCO2`?
JMJD2C inh: 8; ALR inh: 20; SMARCA2 activ: -6; MIN6 prolif-1: 7.1*; Exocytosis inh: -1; M18AAP inhibitor: 5; MIN6 prolif-2: -5

What do the screens show for `COc1cc2c(cc1OC)C1=C(C#N)CCC(=NC(=O)c3ccco3)N1CC2`?
JMJD2C inh: 11; ALR inh: -3; SMARCA2 activ: -1; MIN6 prolif-1: 9.8*; Exocytosis inh: -3; M18AAP inhibitor: 4; MIN6 prolif-2: 4

What do the screens show for `Cc1ccc(S(=O)(=O)NC2=NCN(CCOC(=O)c3ccc([N+](=O)[O-])cc3)CN2)cc1`?
JMJD2C inh: 1; ALR inh: 0; SMARCA2 activ: 5; MIN6 prolif-1: 8.4*; Exocytosis inh: -2; M18AAP inhibitor: -2; MIN6 prolif-2: 0

Results for COC1C=COC2(C)Oc3c(C)c(O)c4c(O)c(c(CN5CCN(C)CC5)c(O)c4c3C2=O)NC(=O)C(C)=CC=CC(C)C(O)C(C)C(O)C(C)C(OC(C)=O)C1C (configuration not stated) ?
SMARCA2 activ: 8; Exocytosis inh: -3

How did O=C(Nc1ccc(NC(=O)c2ccc([N+](=O)[O-])cc2[N+](=O)[O-])cc1)c1ccco1 do in these assays?
JMJD2C inh: 7; ALR inh: -2; SMARCA2 activ: 0; MIN6 prolif-1: -3; Exocytosis inh: 10; M18AAP inhibitor: -4

Results for CC1CCCCN1C(=O)COC(=O)c1cc([N+](=O)[O-])ccc1N (configuration not stated) ?
JMJD2C inh: 61; ALR inh: -1; SMARCA2 activ: 6; MIN6 prolif-1: 15*; Exocytosis inh: 8; MIN6 prolif-2: 1

Results for CCCCN1C(=O)N2Cc3cc(OC)ccc3C2CS1(=O)=O (configuration not stated) ?
SMARCA2 activ: 3

How did O=C(O)c1c[nH]c2ccc(F)cc2c1=O do in these assays?
JMJD2C inh: 9; ALR inh: -14; SMARCA2 activ: -1; MIN6 prolif-1: 6.8*; Exocytosis inh: 0; M18AAP inhibitor: 8; MIN6 prolif-2: 2

Results for Cc1ccc(NC(=O)C2CC(O)CN2C(=O)OCc2ccccc2)c(C)c1 (configuration not stated) ?
JMJD2C inh: 5; SMARCA2 activ: -1; MIN6 prolif-1: 0; Exocytosis inh: -4; M18AAP inhibitor: -6

How did CCS(=O)(=O)Nc1ccc2c(c1)C(=O)N(C)[C@@H]1CC[C@H](CC(=O)NCCOC)O[C@H]1CO2 do in these assays?
SMARCA2 activ: -1

What do the screens show for `O[C@@H]1C[C@H](c2ccccc2)N(CC2CCCCC2)C[C@H]1n1cc(C2CC2)nn1`?
SMARCA2 activ: -3; Exocytosis inh: -1

What do the screens show for `O=C(CCc1ccccc1)N[C@H]1[C@H](OC(=O)c2cccnc2)CCC[C@@]12C(=O)N(Cc1ccccc1)c1ccccc12`?
SMARCA2 activ: -4

How did CCN(CC)S(=O)(=O)c1ccc(N2CCOCC2)c(NC(=O)c2c3c(nc4ccccc24)CCC3)c1 do in these assays?
JMJD2C inh: 0; ALR inh: -3; SMARCA2 activ: -2; MIN6 prolif-1: 7.6*; Exocytosis inh: -1; M18AAP inhibitor: 0; MIN6 prolif-2: -1

How did CN1CCN(P(=O)(c2ccccc2)c2nc3ccccc3s2)CC1 (configuration not stated) do in these assays?
JMJD2C inh: 2; ALR inh: -2; SMARCA2 activ: -2; MIN6 prolif-1: 5.9*; Exocytosis inh: -2; M18AAP inhibitor: -5; MIN6 prolif-2: 0

Source: PubChem BioAssay (several laboratories)
